Bioassay records (PubChem BioAssay)
AMA1-RON2 inh: disrupts binding of P. falciparum AMA1 to RON2 | hit rate 0.2% among 360,000 | AlphaScreen AMA1-biotinylated RON2 peptide binding | AID 720542 | Potency, µM (titrated, usually from 58.2 µM), without a hit: top-dose activity change, negative = inhibition, actives largely listed as inhibitors;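 note: 0% = vehicle wells and -100% = peptide control; nearly all actives have a fitted effect of over 45% in size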
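AMA1 (3D7) with his tag at 25 nM final met compounds first, then biotinylated RON2 peptide at 25 nM; detection used donor plus acceptor beads, 10 µg/mL apiece, read by AlphaScreen after 30 min at room temperature.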
Pf growth 48h: inhibits P. falciparum growth in the first generation, 48 h. AID 504832. hit rate 5.9% among 310,000. P. falciparum luciferase growth in erythrocytes, 48 h. Potency, µM (top dose mostly 28.7 µM), without a hit: at the highest dose activity change, negative = inhibition, actives largely listed as inhibitors
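In quantitative HTS format, infected erythrocytes bearing luciferase-reporter parasites were treated for a single generation at 37 C. Luminescence after adding detection reagent served as the growth measure.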
Pf growth 96h: P. falciparum growth inhibition at 96 hour, primary screen for plastid delayed-death inhibitors; Potency, µM (highest dose often 28.7 µM), for the others: at the top dose activity change, negative = inhibition, most hits filed as inhibitors; AID 504834; P. falciparum luciferase reporter growth, 96 h; hit rate 6.9% among 320,000
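P. falciparum expressing integrated firefly luciferase, in erythrocytes at 2% hematocrit, 0.05% parasitemia, incubated with compounds 96 h at 37 C, 5% CO2. Growth inhibition read as loss of luminescence; two-generation exposure targets delayed-death apicoplast inhibitors.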
AmpC no deterg: blocks E. coli AmpC beta-lactamase in detergent-free assay. P00811. AID 485341. AmpC nitrocefin hydrolysis, absorbance 480 nm, 0.0001% Triton. Potency, µM (top dose mostly 57.1 µM), inactives show at the top dose activity change, negative = inhibition, hits mostly inhibitors. hit rate 0.52% among 330,000;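 note: plate controls were no compound for no effect and no enzyme for full effect; nearly all actives have a fitted effect of over 20% in size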
Target sequence (P00811 whole entry, looked up): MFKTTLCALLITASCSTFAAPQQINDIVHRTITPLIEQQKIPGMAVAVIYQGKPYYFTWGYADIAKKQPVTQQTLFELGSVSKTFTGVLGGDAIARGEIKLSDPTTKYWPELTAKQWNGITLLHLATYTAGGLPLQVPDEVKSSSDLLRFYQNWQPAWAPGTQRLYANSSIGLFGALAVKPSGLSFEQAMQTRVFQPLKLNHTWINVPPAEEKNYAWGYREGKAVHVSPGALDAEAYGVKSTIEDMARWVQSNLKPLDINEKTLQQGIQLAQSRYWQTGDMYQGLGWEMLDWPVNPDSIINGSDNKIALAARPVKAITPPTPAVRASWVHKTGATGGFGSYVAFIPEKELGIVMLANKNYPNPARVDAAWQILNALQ
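20 mM phosphate pH 7.0 + 0.01% (detergent screen) or 0.0001% Triton X-100; 5.3 nM AmpC reagent; cpd preinc 15 min RT; nitrocefin (800 uM stock) to start; A480 q20 s × 4 min; Activity was normalised to no-enzyme and no-compound control wells.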
HCV inh: inhibitors of hepatitis C virus infection. Potency, µM (series often up to 41.8 µM), inactives show at the top dose activity change, negative = inhibition, actives largely listed as inhibitors. AID 651820. hit rate 3.4% among 340,000. Huh7.5.1 HCVcc-Cre infection, luciferase reporter, 44 h
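After 44 h co-culture of compound, cells and HCVcc-Cre (~0.5 moi), substrate is added for 15 min at room temperature and luciferase measured over 15 sec. Cells were seeded at 1,000/well and pre-cultured 4 h.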
AmpC detergent: inhibitors of E. coli AmpC beta-lactamase with detergent; hit rate 0.041% among 370,000; Potency, µM (highest dose often 114 µM), for the others: at the top dose activity change, negative = inhibition, most hits filed as inhibitors; AmpC hydrolysis of nitrocefin, absorbance 480 nm, 0.01% Triton; P00811; AID 485294;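 note: 0% = no-compound wells and -100% = no-enzyme wells; nearly all actives have a fitted effect of over 25% in size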
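AmpC (5.3 nM in the dispensed reagent) in 20 mM phosphate pH 7.0 with 0.01% (detergent screen) or 0.0001% Triton X-100 was preincubated with compounds for 15 min at room temperature. Nitrocefin was then added from an 800 uM solution, and hydrolysis was followed at 480 nm.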
The depositor's hits bear a star; i = inactive; ? = inconclusive; . = not tested or not shown; [ ] = another dose, or the depositor's remark. A selection: hits, their analogues and other compounds. The true share with any hit is near 11%. Calls come from the whole dose curve; as a rule, active = well fitted curve in the direction sought with a large enough effect; inconclusive = small, poorly fitted or top-dose-only effect, or another doubt; inactive = no such curve, though single readings can be large; an effect the other way counts as inactive or inconclusive. Unless noted, % is set by controls: 0 for no effect and ±100 for the full control effect; potency is the fitted concentration of half-maximal effect.

SMILES | AMA1-RON2 inh | Pf growth 48h | Pf growth 96h | AmpC no deterg | HCV inh | AmpC detergent
c1ccc(OCCN2CCN(C(c3ccccc3)c3ccccc3)CC2)cc1 | -14% | ? | 1% | 0% | 11µM* | -7%
COc1ccccc1N1CCN(C2CCC(C)CC2)CC1 (centres undefined) | -5% | 3% | -11% | -19% | -15% | -3%
COc1ccc(N(Cc2cc3cc(OC)ccc3[nH]c2=O)S(=O)(=O)c2ccc(NC(C)=O)cc2)cc1 | -9% | 2.3µM* | 9.3µM* | 153% | ? | 0%
Cc1ccc2cc(CN(Cc3ccco3)C(=S)NCC3CCCO3)c(=O)[nH]c2c1 (centres undefined) | -12% | -4% | 3.7µM* | 35% | -16% | 9%
COc1cc2ccc(=O)oc2c(O)c1O | 41% | . | . | . | -14% | .
COc1ccc(-c2cn(CC3CCCCC3)nn2)cc1 | 10% | 60% | 202% | -5% | 17% | -5%
COc1ccc(C(=O)NC2CC(=O)N(c3ccc4c(c3)OCCO4)C2)cc1 (centres undefined) | . | . | . | . | . | 1%
COc1ccc(C2CC(c3cccc(Cl)c3)n3nc(N)nc3N2)cc1 (centres undefined) | 30% | 10% | 9.3µM* | 0.89µM* | -13% | ?
O=C1COc2cc(S(=O)(=O)CCC(=O)N3CCN(c4ccccc4)CC3)c(Cl)cc2N1 | . | . | . | . | . | 0%
O=S(=O)(c1ccc2c(c1)OCCO2)N1CCC(n2nnc3cc(C(F)(F)F)ccc32)CC1 | -17% | 13µM* | 21% | -28% | ? | -11%
CCOc1ccccc1NC(=O)CSc1ncc2c(n1)-c1ccccc1N(CC)S2(=O)=O | . | . | . | . | . | 5%
COC(=O)CSc1ncc2c(n1)-c1ccccc1N(Cc1cccc(F)c1)S2(=O)=O | . | . | . | . | . | -3%
CCOC(=O)Cc1ccc(NC(=O)N2CCc3c(sc4c3CCCC4)C2c2ccc(F)cc2)cc1 (centres undefined) | . | . | . | . | . | 2%
O=C(NCc1ccccc1)C(c1ccccc1)N(Cc1cccs1)C(=O)c1cnccn1 (centres undefined) | 6% | -22% | 0.26µM* | 38% | 7% | 3%
Cc1ccc2cc(CN(C)C(=O)c3cccc(Cl)c3)c(=O)[nH]c2c1 | . | . | . | . | . | -9%
CC1(C)CC(=O)C2=C(C1)N(c1ccccc1)C(N)=C(C#N)C2c1cccnc1 (centres undefined) | -5% | ? | 13µM* | -8% | 34% | -13%
Cc1ccc(Oc2ccc(NC(=O)Cn3ccsc3=N)cc2)cc1 | -7% | 10µM* | . | -16% | ? | -10%
O=C(NC1CC(=O)N(c2cccc(F)c2)C1)C(c1ccccc1)c1ccccc1 (centres undefined) | . | . | . | . | . | -1%
O=C(NCc1ccco1)c1ccc(Cl)c(S(=O)(=O)N2CCCC2)c1 | -3% | 9.3µM* | 2.6µM* | -26% | 2% | 3%
Fc1ccccc1N1CCN(c2ncnc3onc(-c4ccc(Cl)cc4)c23)CC1 | . | . | . | . | . | 0%
CC(=O)OCC(=O)[C@@]1(O)CC[C@H]2[C@@H]3CCC4=CC(=O)CC[C@]4(C)[C@H]3[C@@H](O)C[C@@]21C | 6% | ? | -8% | 13% | -6% | ?
CCOc1ccc(OCC)c(NC(=O)C2CCCN(S(=O)(=O)c3cnc[nH]3)C2)c1 (centres undefined) | -2% | . | 4.7µM* | 0% | ? | -9%
COc1ccc(C2C(C#N)=C(N)N(c3sc4c(c3C#N)CCCC4)C3=C2C(=O)CC(C)(C)C3)cc1 (centres undefined) | 8% | 6.6µM* | . | -16% | 7.9µM* | 7%
CC[n+]1c(/C=C/c2ccc(N(C)C)cc2)ccc2ccccc21 | ? | 0.66µM* | 0.41µM* | 0% | -20%[0.335 µM] | ?
Cc1cccc(C)c1NC(=O)Cn1cc(C(=O)C2CC2)c2ccccc21 | . | . | . | . | . | 23%
SMILES | AMA1-RON2 inh | Pf growth 48h | Pf growth 96h | AmpC no deterg | HCV inh | AmpC detergent
CCCCCC(=O)NNC(=O)c1c(O)c2ccccc2n(CC)c1=O | 126% | ? | 10µM* | -31% | -24% | -8%
c1ccc(CCCN2CCN(CCOC(c3ccccc3)c3ccccc3)CC2)cc1 | ? | . | . | . | 7.9µM* | .
Cc1ccc(S(=O)(=O)N2CCCCC2)cc1C(=O)OCC(=O)N1c2ccccc2NC(=O)C1(C)C | -2% | . | . | -25% | 11µM* | .
COc1ccc(N2CC(NC(=O)c3cccs3)CC2=O)cc1OC (centres undefined) | . | . | . | . | . | 1%
C/C=C(\C)C(=O)NCCN1C2=NC[C@@H](Cc3ccccc3)N2C[C@@H]1Cc1ccc(OC)cc1 | -4% | . | . | . | -4% | .
CCCCCCN(C(=O)CCCCCN1C(=O)NC(c2cccc([N+](=O)[O-])c2)C(C(=O)OCc2ccccc2)=C1C)C(C(=O)NCCCC)c1ccc(OCC(=O)OC)c(C(=O)OC)c1 (centres undefined) | . | ? | 5.2µM* | 67% | . | 0%
COc1ccc(OC)c(CCNC(=O)C(C)n2c(C)c3cnn(-c4ccccc4)c(=O)c3c2C)c1 (centres undefined) | . | . | . | . | . | 22%
COc1ccc(-c2sc3ccc(OC)cc3c2-c2ccc(O)cc2)cc1 | 0% | . | . | -16% | 8.9µM* | .
CC(=O)Oc1cc2c(C(=O)NCCCN3CCOCC3)c(C)oc2c2ccccc12 | 2% | ? | 12% | 165% | 11µM* | -14%
COc1ccccc1C(=O)Nc1ccccc1N1CCN(C(=O)c2ccc(Cl)cc2)CC1 | 0% | 8.3µM* | ? | 18% | ? | 4%
Cc1cccc(CN2CCN(Cc3cccc(-n4cccn4)c3)CC2CCO)n1 (centres undefined) | 32% | -3% | 4.1µM* | 25% | -4% | -8%
COc1ccc(C2NC(=O)NC(C)=C2C(=O)OCc2ccc3c(c2)OCO3)cc1OC (centres undefined) | -4% | 4.7µM* | 484% | 4% | 13% | -8%
COc1ccc(NC(=O)[C@@H]2CCCN2C(=O)[C@@H]2Cc3ccccc3CN2C(=O)OC(C)(C)C)cc1 | 2% | 12µM* | 12µM* | 116% | -5% | 1%
Cc1ccc2c(c1)cc1c(=O)n(CC(=O)N3CCCC3)nc(C)n12 | -6% | 15% | ? | -10% | -1% | 5%
Cc1cccc(C(=O)OCc2cc(=O)n3ccsc3n2)c1 | . | . | . | . | . | 10%
